In the library only some 19% were active in any assay of this set; here they are far more common.
TGFb SMAD3 inh: qHTS for Inhibitors of TGF-b | AID 588855, 2011 | HepG2 CAGA-GFP TGF-b/SMAD3 reporter, GFP fluorescence, 18 h; TGF-beta stimulated, 500 pg/mL final | 410,000 compounds, 1.2% hits | Potency, µM (doses to about 46.1 µM), for the others: at the top dose activity, negative = inhibition, usual class: inhibitors; also: potency is read from the fitted curve at half-maximal effect; % is scaled to controls: 0 for no effect and ±100 for the full control effect; nearly all actives have a fitted effect of over 65% in size
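HEPG2 CAGA-GFP, 1000 cells/well; 2 h settle, 37 C; cpd via pin tool; TGF-b 500 pg/mL final; 18 h, 37 C; GFP imaging ex488/em500-530; %Activity normalised to -TGF-b and +DMSO controls; CRC fit, curve class.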
TDP1 cell CPT: qHTS for Inhibitors of human tyrosyl-DNA phosphodiesterase 1 (TDP1): qHTS in cells in presence of CPT; chicken DT40 Tdp1-/-;hTDP1 cells + 20 nM CPT, ATP luminescence, 48 h; Potency, µM (doses to about 46.2 µM), inactives show at the highest dose activity change, negative = growth inhibition, usual class: inhibitors; 420,000 compounds, 12% hits; AID 686979, 2013; also: potency is read from the fitted curve at half-maximal effect; % is scaled to controls: 0 for no effect and ±100 for the full control effect; nearly all actives have a fitted effect of over 55% in size
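Chicken DT40 Tdp1-/- cells stably complemented with human TDP1 were seeded at 400 cells/well in medium containing 20 nM camptothecin, exposed to pin-transferred compounds, and grown at 37 °C for at least 48 hr. Viability was read as ATP luminescence.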
HepG2 viability: qHTS for Inhibitors of TGF-b: Cytotox Counterscreen | HepG2 CAGA-GFP viability, ATP luminescence, 18 h | Potency, µM (doses to about 46.1 µM), inactives show at the top dose activity change, negative = cytotoxicity, most hits filed as cytotoxic | 410,000 compounds, 0.76% hits; also: potency is read from the fitted curve at half-maximal effect
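CellTiter-Glo luminescence gave cytotoxicity after 18 hours at 37 degrees C. The cells were HepG2 CAGA-GFP in 1% FBS DMEM, stimulated with 500 pg/mL TGF-beta after compound addition. %Activity was normalised to no-cell wells (complete cell-killing) and DMSO (no toxicity), and curves were fitted and classified.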
DT40 TDP1 no CPT: qHTS for Inhibitors of human tyrosyl-DNA phosphodiesterase 1 (TDP1): qHTS in cells in absence of CPT. DT40 Tdp1-/- hTDP1 cells, no CPT, ATP luminescence, 48 h. Potency, µM (highest dose often 46.2 µM), without a hit: at the top dose activity change, negative = growth inhibition, usual class: inhibitors. 420,000 compounds, 15% hits. AID 686978, 2013; also: potency is read from the fitted curve at half-maximal effect; % is scaled to controls: 0 for no effect and ±100 for the full control effect; nearly all actives have a fitted effect of over 55% in size
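Growth of hTDP1-complemented DT40 Tdp1-knockout cells is measured by ATP luminescence after at least 48 hr compound exposure at 37 °C, with DMSO substituting for the 20 nM CPT used in the parallel screen.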
TDP1 block: qHTS Assay for Inhibitors of Tyrosyl-DNA Phosphodiesterase (TDP1); recombinant TDP1, AlphaScreen DNA substrate cleavage; Potency, µM (titrated, usually from 130 µM), for inactives: at the top dose activity change, negative = inhibition, usual class: inhibitors; 350,000 compounds, 0.28% hits; Tyrosyl-DNA phosphodiesterase 1 (Homo sapiens), Q9NUW8; also: potency is read from the fitted curve at half-maximal effect; % is scaled to controls: 0 for no effect and ±100 for the full control effect; nearly all actives have a fitted effect of over 40% in size
Target sequence (Q9NUW8 whole entry, looked up): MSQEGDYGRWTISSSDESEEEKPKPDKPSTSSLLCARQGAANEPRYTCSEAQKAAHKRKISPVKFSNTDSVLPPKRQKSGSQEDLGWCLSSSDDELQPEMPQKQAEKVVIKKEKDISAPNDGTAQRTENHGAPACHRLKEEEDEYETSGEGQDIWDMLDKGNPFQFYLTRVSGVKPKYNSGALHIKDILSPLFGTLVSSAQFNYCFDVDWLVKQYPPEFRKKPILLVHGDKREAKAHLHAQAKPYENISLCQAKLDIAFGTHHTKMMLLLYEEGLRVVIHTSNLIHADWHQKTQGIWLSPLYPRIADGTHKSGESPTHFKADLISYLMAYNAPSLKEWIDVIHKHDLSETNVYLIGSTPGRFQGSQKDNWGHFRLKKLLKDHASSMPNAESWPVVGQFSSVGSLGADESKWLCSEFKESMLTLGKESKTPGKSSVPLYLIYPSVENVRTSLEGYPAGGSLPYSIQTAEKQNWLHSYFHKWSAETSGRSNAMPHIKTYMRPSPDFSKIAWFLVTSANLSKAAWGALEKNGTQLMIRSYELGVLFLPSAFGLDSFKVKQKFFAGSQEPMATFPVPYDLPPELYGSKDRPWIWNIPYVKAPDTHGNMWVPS
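Recombinant human Tdp1 (E. coli-expressed, 1 nM final) preincubated with compounds 15 min at room temperature, then 5'-biotin/3'-phosphotyrosine-FITC DNA substrate (15 nM final) added for 5 min. AlphaScreen beads (10 ug/ml final) added 10 min; cleavage lowers signal.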
IL1B secr inh: qHTS for Inhibitors of Inflammasome Signaling: IL-1-beta AlphaLISA Primary Screen. THP-1 LPS/ATP IL-1B secretion, AlphaLISA, 16 h; stronger effect = lower value. activity change, % at 57.5 µM. 360,000 compounds, 4.7% hits. AID 743279, 2014; in the data active = activity change below about -50%; inconclusive = mostly about -30% to -49%; also: % is scaled to controls: 0 for no effect and ±100 for the full control effect
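Secreted IL-1B measured by AlphaLISA bead assay after 16 h compound exposure of THP-1 cells; compounds (final up to 57.5 uM) added 1 h before LPS (250 ng/mL) and ATP (1.25 mM) stimulation; lower signal means less secretion.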
Active calls of the source: *; ? = inconclusive; . = no result shown; ! = not confirmed by another sample; [ ] = remark or other dose. Unless noted, calls follow the shape of the dose curve; as a rule, active = well fitted curve in the direction sought with a large enough effect; inconclusive = small, poorly fitted or top-dose-only effect, or another doubt; inactive = no such curve, though single readings can be large; an effect the other way counts as inactive or inconclusive.

SMILES	TGFb SMAD3 inh	TDP1 cell CPT	HepG2 viability	DT40 TDP1 no CPT	TDP1 block	IL1B secr inh
CCN(CC)S(=O)(=O)c1ccc2nc(NC(=O)c3ccccc3OC)sc2c1	-5%	?	-4%	5.2µM*	8%	.
CC1CCN(c2nc3c(S(=O)(=O)c4ccccc4)nnn3c3ccc(Cl)cc23)CC1	0%	16µM*	4%	18µM*	4%	.
COc1cccc(-c2ncc3ccccc3c2COC(=O)CCC(=O)O)c1	-22%	-18%	-9%	-11%	1%	-6
Cc1nn(Cc2ccccc2Cl)c(C)c1C(=O)NC1=NCCS1	-4%	0%	-15%	-15%	2%	10
Cc1ccc(-n2nc3c(c2NC(=O)c2ccccc2)CS(=O)(=O)C3)cc1C	-2%	-2%	-3%	-13%	6%	0
COc1ccccc1OCCCn1cc(C#N)c2ccccc21	19%	-22%	-14%	?	-3%	-20
Cc1nn(-c2ccccc2)c(N)c1N=Nc1ccccc1	-25%	?	-27%	21µM*	8%	-68*
OC[C@@H]1CN(Cc2cccnc2)C[C@H](n2cnc3c(N4CCCC4)ncnc32)O1	33%	2%	2%	3%	.	32
Cc1c(=O)n(OCc2ccc(Cl)cc2)c2ccccc2[n+]1[O-]	18%	-10%	1%	6.5µM*	3%	16
Cc1ccc(NCCN(C)C)c2c(=O)c3cc(O)ccc3sc12	?	0.15µM*	-114%	0.18µM*	.	-102*
CCCc1ccc(C(C)NC(=S)NC2CCCCC2)cc1 (centres undefined)	?	?	-24%	?	4%	0
O=C(c1ccccc1)c1sc(Nc2ccc3c(c2)OCO3)nc1-c1ccccc1	?	?	4%	?	.	.
Cc1cc(/C=N/NC(=O)c2ccccc2F)c(C)n1-c1ccccc1	-19%	-18%	-7%	2%	8%	-25
Cc1ccc(C(C)CCN2CCOc3ccc(CN4CCOCC4)cc3C2)o1 (centres undefined)	.	0%	.	-16%	.	.
COC(=O)N/N=C/c1ccccc1Cl	-6%	2%	-10%	-6%	-6%	-16
COc1ccc(NC(=O)C(NC(=O)Cc2cccs2)c2ccc(OC)cc2)cc1 (centres undefined)	0%	-8%	-8%	2%	0%	.
Cc1ccc(NC(=O)CCNC(=O)c2ccccc2Cl)cc1S(=O)(=O)N1CCCCCC1	?	?	-74%	?	0%	-13
Cc1cc(SCc2ccccc2Cl)nc(=O)[nH]1	19%	7%	0%	7%	-4%	13
CCOc1ccccc1NC(=O)Cn1c(=O)n(Cc2nc(C)no2)c(=O)c2ccccc21	-15%	-10%	-20%	-19%	3%	.
COc1cccc(C#Cc2cnc3c(c2)C(=O)N([C@@H](C)CO)C[C@H](C)[C@H](CN(C)C(=O)C2CCC2)O3)c1	-12%	?	-84%	13µM*	.	-24
CC(C)CC1Nc2ncnc(N3CCN(c4ccccn4)CC3)c2N(Cc2ccccc2)C1=O (centres undefined)	-5%	?	7%	?	4%	-56*!

High-throughput results as filed in PubChem.
